According to PubChem BioAssay AID1159580 (chemical genetic matrix, 2015):
Values joined by “and” are separate entries in the source; they are usually repeats but may differ in a detail not shown here. Equal values may be shown once. Hit rate of the full screen: of about 5,500 compounds, about 2,000 (36%) were called active. Inconclusive results (about 18%) are left out. Rule as the data show it: active = normalized growth mostly below about 0.91 (no sharp cut-off); inconclusive = no clear call, values can overlap the other calls; inactive = mostly above about 0.92. The list shows a part of the results.

Assay: chemical genetic growth profiling, strain panel (AID 1159580);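 also: tested at 20 µM; growth read once vehicle control cultures reached saturation at 30 °C; 1 = growth at the plate median or of vehicle wells; lower values mean less growth of the strain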
Details: S. cerevisiae deletion strains, growth OD

Measured: normalized growth

O=C1CCCC2C3CC(CN12)[C@@H]1CCCCN1C3 (stereo not given in full)
inactive: locus YAL013W, strain DEP1, stronger effect = lower value 1.02 | locus YAL021C, strain ccr4, stronger effect = lower value 0.988 | locus YAL026C, strain drs2, stronger effect = lower value 1.01 | locus YAL030W, strain snc1, stronger effect = lower value 0.995 | locus YBL061C, strain skt5, stronger effect = lower value 0.995 | locus YBR009C, strain hhf1, stronger effect = lower value 0.999 | locus YBR021W, strain FUR4, stronger effect = lower value 1.04 | locus YBR023C, strain chs3, stronger effect = lower value 1 | locus YBR171W, strain sec66, stronger effect = lower value 0.992 | locus YBR229C, strain ROT2, stronger effect = lower value 0.985 | locus YBR231C, strain swc5, stronger effect = lower value 0.996 | locus YBR279W, strain paf1, stronger effect = lower value 1 | locus YCL011C, strain gbp2, stronger effect = lower value 0.995 | locus YCL016C, strain dcc1, stronger effect = lower value 0.993 | locus YCL029C, strain bik1, stronger effect = lower value 0.982 | locus YCL061C, strain MRC1, stronger effect = lower value 0.998 | locus YCL069W, strain vba3, stronger effect = lower value 0.999 | locus YCR088W, strain abp1, stronger effect = lower value 0.987 | locus YDL005C, strain med2, stronger effect = lower value 0.991 | locus YDL035C, strain GPR1, stronger effect = lower value 1.02 | locus YDL040C, strain nat1, stronger effect = lower value 0.991 | locus YDL074C, strain BRE1, stronger effect = lower value 1 | locus YDL101C, strain DUN1, stronger effect = lower value 0.988 | locus YDL134C, strain PPH21, stronger effect = lower value 0.993 | locus YDL185W, strain tfp1, stronger effect = lower value 0.984 | locus YDL192W, strain arf1, stronger effect = lower value 0.987 | locus YDR001C, strain nth1, stronger effect = lower value 1 | locus YDR069C, strain doa4, stronger effect = lower value 1.01 | locus YDR101C, strain arx1, stronger effect = lower value 0.988 | locus YDR137W, strain rgp1, stronger effect = lower value 1.01 | locus YDR159W, strain sac3, stronger effect = lower value 0.987 | locus YDR162C, strain NBP2, stronger effect = lower value 1.01 | locus YDR195W, strain ref2 0.981 | locus YDR297W, strain sur2, stronger effect = lower value 0.993 | locus YDR318W, strain mcm21, stronger effect = lower value 1 | locus YDR334W, strain swr1, stronger effect = lower value 1.02 | locus YDR335W, strain msn5, stronger effect = lower value 0.998 | locus YDR388W, stronger effect = lower value 0.997 | locus YDR392W, strain spt3, stronger effect = lower value 0.927 | locus YDR502C, strain sam2, stronger effect = lower value 0.989 | locus YEL003W, strain gim4, stronger effect = lower value 1 | locus YEL037C, strain rad23, stronger effect = lower value 1.01 | locus YEL061C, strain CIN8 (second series), stronger effect = lower value 0.998 | locus YEL061C, strain CIN8, stronger effect = lower value 0.997 | locus YER015W, strain faa2, stronger effect = lower value 1.01 | locus YER016W, strain bim1, stronger effect = lower value 0.995 | locus YER110C, stronger effect = lower value 0.977 | locus YER111C, strain swi4, stronger effect = lower value 0.998 | locus YER155C, strain BEM2 (second series), stronger effect = lower value 1.02 | locus YER155C, strain BEM2, stronger effect = lower value 0.98 | locus YER167W, strain BCK2, stronger effect = lower value 1.01 | locus YFR010W, strain ubp6, stronger effect = lower value 1 | locus YGL078C, strain dbp3, stronger effect = lower value 0.995 | locus YGL086W, strain mad1, stronger effect = lower value 1 | locus YGL167C, strain pmr1, stronger effect = lower value 0.991 | locus YGL173C, strain kem1, stronger effect = lower value 0.979 | locus YGL227W, strain vid30, stronger effect = lower value 1 | locus YGL240W, strain doc1, stronger effect = lower value 1 | locus YGL248W, strain PDE1, stronger effect = lower value 0.995 | locus YGL253W, strain hxk2, stronger effect = lower value 1 | locus YGR078C, strain PAC10, stronger effect = lower value 1.01 | locus YGR135W, strain pre9, stronger effect = lower value 1 | locus YGR229C, strain SMI1, stronger effect = lower value 1.02 | locus YGR252W, strain gcn5, stronger effect = lower value 1 | locus YHR013C, strain ard1, stronger effect = lower value 0.984 | locus YHR027C, strain rpn1, stronger effect = lower value 0.988 | locus YHR030C, strain SLT2, stronger effect = lower value 0.993 and 0.983 | locus YHR079C, strain IRE1 (second series), stronger effect = lower value 1 | locus YHR079C, strain IRE1, stronger effect = lower value 1.01 | locus YHR094C, strain hxt1, stronger effect = lower value 0.982 | locus YHR129C, strain ARP1, stronger effect = lower value 0.983 | locus YHR142W, strain chs7, stronger effect = lower value 0.996 | locus YHR200W, strain rpn10, stronger effect = lower value 0.997 | locus YIL066C, strain RNR3, stronger effect = lower value 1 | locus YIL073C, strain SPO22, stronger effect = lower value 1.02 | locus YIL125W, strain kgd1, stronger effect = lower value 0.994 | locus YIR030C, strain dcg1, stronger effect = lower value 0.993 | locus YJL092W, strain hpr5, stronger effect = lower value 1 | locus YJL095W, strain BCK1 (second series), stronger effect = lower value 0.99 | locus YJL095W, strain BCK1, stronger effect = lower value 0.983 and 0.957 | locus YJL115W, strain asf1, stronger effect = lower value 0.989 | locus YJL129C, strain trk1, stronger effect = lower value 0.99 | locus YJL134W, strain LCB3, stronger effect = lower value 0.997 | locus YJL154C, strain vps35, stronger effect = lower value 0.993 | locus YJL164C, strain tpk1, stronger effect = lower value 1 | locus YJL166W, strain qcr8, stronger effect = lower value 0.989 | locus YJL168C, strain set2, stronger effect = lower value 1 | locus YJL187C, strain SWE1 (second series), stronger effect = lower value 0.987 | locus YJL187C, strain SWE1, stronger effect = lower value 0.996 | locus YJR043C, strain POL32, stronger effect = lower value 1.04 | locus YJR066W, strain TOR1, stronger effect = lower value 0.992 | locus YKL009W, strain mrt4, stronger effect = lower value 0.974 | locus YKL068W, stronger effect = lower value 0.99 | locus YKL085W, strain MDH1 (second series), stronger effect = lower value 1.01 | locus YKL085W, strain MDH1, stronger effect = lower value 1.01 | locus YKL160W, strain elf1, stronger effect = lower value 0.982 | locus YKR001C, strain vps1, stronger effect = lower value 1.01 | locus YKR026C, strain gcn3, stronger effect = lower value 0.99 | locus YKR091W, strain srl3, stronger effect = lower value 1 | locus YLL001W, strain dnm1, stronger effect = lower value 0.979 | locus YLL026W, stronger effect = lower value 0.989 | locus YLL041C, strain sdh2, stronger effect = lower value 1 | locus YLR027C, strain aat2, stronger effect = lower value 0.99 | locus YLR039C, strain RIC1, stronger effect = lower value 1.04 | locus YLR058C, strain SHM2, stronger effect = lower value 0.992 | locus YLR102C, strain apc9, stronger effect = lower value 0.992 | locus YLR113W, strain HOG1, stronger effect = lower value 0.977 | locus YLR221C, strain rsa3, stronger effect = lower value 0.981 | locus YLR258W, strain gsy2, stronger effect = lower value 0.999 | locus YLR262C, strain YPT6 (second series), stronger effect = lower value 0.986 | locus YLR262C, strain YPT6, stronger effect = lower value 1.04 | locus YLR268W, strain sec22, stronger effect = lower value 0.979 | locus YLR320W, strain mms22, stronger effect = lower value 0.979 | locus YLR330W, strain CHS5, stronger effect = lower value 1.01 | locus YLR342W, strain FKS1 (second series), stronger effect = lower value 1.01 | locus YLR342W, strain FKS1, stronger effect = lower value 1.01 | locus YLR357W, strain rsc2, stronger effect = lower value 0.979 | locus YLR370C, strain arc18, stronger effect = lower value 1 | locus YLR371W, strain rom2, stronger effect = lower value 0.984 | locus YLR384C, strain iki3, stronger effect = lower value 1.01 | locus YLR418C, strain cdc73, stronger effect = lower value 1.02 | locus YML016C, strain PPZ1, stronger effect = lower value 0.978 | locus YML032C, strain rad52, stronger effect = lower value 1 | locus YML120C, strain ndi1, stronger effect = lower value 0.996 | locus YML124C, strain tub3, stronger effect = lower value 0.991 | locus YMR058W, strain fet3, stronger effect = lower value 1.01 | locus YMR078C, strain ctf18, stronger effect = lower value 0.991 | locus YMR125W, strain sto1, stronger effect = lower value 0.975 | locus YMR129W, stronger effect = lower value 0.995 | locus YMR205C, strain PFK2, stronger effect = lower value 0.978 | locus YMR223W, strain ubp8, stronger effect = lower value 0.995 | locus YMR231W, strain pep5, stronger effect = lower value 0.999 | locus YMR307W, strain GAS1, stronger effect = lower value 1.06 | locus YNL067W, strain RPL9B, stronger effect = lower value 0.993 | locus YNL071W, strain lat1, stronger effect = lower value 0.997 | locus YNL153C, strain GIM3, stronger effect = lower value 0.993 | locus YNL183C, strain NPR1, stronger effect = lower value 0.967 | locus YNL209W, strain ssb2, stronger effect = lower value 1 | locus YNL233W, strain BNI4, stronger effect = lower value 0.998 | locus YNL248C, strain rpa49, stronger effect = lower value 0.993 | locus YNL250W, strain rad50, stronger effect = lower value 0.984 | locus YNL271C, strain bni1, stronger effect = lower value 0.991 | locus YNL298W, strain CLA4, stronger effect = lower value 1 | locus YNL307C, strain MCK1, stronger effect = lower value 0.985 | locus YNL322C, strain KRE1 (second series), stronger effect = lower value 0.979 | locus YNR049C, strain mso1, stronger effect = lower value 0.994 | locus YNR052C, strain pop2, stronger effect = lower value 0.993 | locus YOL006C, strain TOP1, stronger effect = lower value 0.968 | locus YOL012C, strain htz1 2.29 | locus YOL147C, strain pex11, stronger effect = lower value 0.992 | locus YOR001W, strain rrp6, stronger effect = lower value 1.03 | locus YOR061W, strain CKA2, stronger effect = lower value 0.988 | locus YOR069W, strain VPS5, stronger effect = lower value 0.982 | locus YOR070C, strain gyp1, stronger effect = lower value 1.02 | locus YOR080W, strain dia2, stronger effect = lower value 0.986 | locus YOR083W, strain WHI5, stronger effect = lower value 0.973 | locus YOR106W, strain vam3, stronger effect = lower value 1 | locus YOR136W, strain idh2, stronger effect = lower value 0.985 | locus YOR144C, strain elg1, stronger effect = lower value 0.998 | locus YOR184W, strain ser1, stronger effect = lower value 0.991 | locus YOR231W, strain MKK1, stronger effect = lower value 1.01 | locus YOR265W, strain rbl2, stronger effect = lower value 1 | locus YOR270C, strain vph1, stronger effect = lower value 1.03 | locus YOR290C, strain snf2, stronger effect = lower value 0.975 | locus YOR316C, strain cot1, stronger effect = lower value 0.993 | locus YPL051W, strain arl3, stronger effect = lower value 0.993 | locus YPL078C, strain atp4, stronger effect = lower value 0.997 | locus YPL106C, strain sse1, stronger effect = lower value 0.968 | locus YPL240C, strain hsp82, stronger effect = lower value 0.999 | locus YPL256C, strain CLN2, stronger effect = lower value 1.01 | locus YPR119W, strain clb2, stronger effect = lower value 0.999 | locus YPR141C, strain kar3, stronger effect = lower value 0.982 | locus YPR163C, strain tif3, stronger effect = lower value 0.996 | locus YPR167C, strain met16, stronger effect = lower value 0.995 | strain wtn01, stronger effect = lower value 0.967
